# Experimental data: PubChem BioAssay (EPA / NIEHS)
# Activity calls are given as the source filed them. The calls were made as follows: active = hit-call score of the fitted dose curve at least 0.9, where 1 is the maximum; inactive = score below 0.9.
# Experiment: APR_HepG2_p53Act_72hr: Apredica 72-hour HepG2 Assay for p53 Activation (AID 2282923);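 also: average cellular p53 protein immunofluorescence intensity in HepG2 cells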
# Details: high-content imaging, actives raise or lower the signal
# Procedure: APR_HepG2_72hr is a cell-based, multiplexed-readout assay that uses HepG2, a human liver cell line, with measurements taken at 72 hours after chemical dosing in a 384-well plate.APR_HepG2_p53Act_72hr is one of 10 assay component(s) measured or calculated from the APR_HepG2_72hr assay. It is designed to make measurements of dna content, a form of viability reporter, as detected with fluorescence intensity signals by HCS Fluorescent Imaging technology.Data from the assay component APR_HepG2_p53Act_72hr was analyzed into 1 assay endpoint. This assay endpoint, APR_HepG2_p53Act_72hr, was analyzed with bidirectional fitting relative to DMSO as the negative control and baseline of activity. Using a type of viability reporter, measures of protein for gain or loss-of-signal activity can be used to understand the signaling at the pathway-level as they relate to the gene TP53. Furthermore, this assay endpoint can be referred to as a primary readout, because this assay has produced multiple assay endpoints where this one serves a signaling function. To generalize the intended target to other relatable targets, this assay endpoint is annotated to the dna binding intended target family, where the subfamily is tumor suppressor.
# Cells were treated with dimethyl sulfoxide (DMSO) as a solvent control at a final concentration of 0.5% v/v or with compounds in DMSO with a resulting final DMSO concentration of 0.5% v/v. Compound treatment was done at concentrations of 0.39, 0.78, 1.56, 3.12, 6.24, 12.5, 25, 50, 100, and 200 uM in duplicate on each plate. Cells were treated with compounds for 1, 24, or 72 hr. Carbonyl […] m-chloro-phenylhydrazone (CCCP) and taxol were used as positive controls for mitochondrial function and cytoskeletal stability, respectively; DMSO served as the negative control for this experiment. Cells were fixed by the direct addition of 50 uL formaldehyde in Hank's Balanced Salt Solution (HBSS) to a final concentration of 3.7%. After incubation in the fixation medium for 30 min at room temperature (293-298 K), cells were rinsed twice with HBSS and treated with cell permeabilization buffer (16 uL of 0.5% Triton X-100) for 10 min at room temperature (293-298 K) before labeling. For mitochondrial membrane potential and mitochondrial measurements, pre-fixed cells were incubated with 50 uL of MitoTracker Red CMXRos (Invitrogen) at a concentration of 250 nM for 30 min before fixation. In the remaining cases, post-fixed cells were labeled by incubation with a multiplexed mixture of primary antibodies in HBSS for 60 min at room temperature (293-298 K) to detect immunoreactivity of c-Jun (1:500), phospho-histone H3 (1:100), phospho-histone H2A.x (1:200), p53 (1:400), alpha-tubulin (1:200) and Hoechst 33342 (2 ug/mL). Cells were labeled for multiplexed imaging on two separate plates: a) Hoechst 33342, MitoTracker Red, phospho-histone H3, and alpha-tubulin, and b) Hoechst 33342, phospho-histone H2A.x, and c-Jun. A final rinse with HBSS (50 uL) was performed before analysis. The primary and secondary antibodies for the proteins were phospho-histone H3 (rabbit anti-phospho-histone H3 and FITC-donkey anti-rabbit IgG), phospho-histone H2A.x (mouse anti-phospho-histone H2A.x and FITC-donkey anti-mouse IgG), c-Jun (rabbit anti-phospho-c-Jun and Cy3-donkey anti-rabbit IgG), p53 (sheep anti-p53 and Cy5-donkey anti-sheep IgG), alpha-tubulin (mouse anti-alpha-tubulin and Cy5-donkey anti-mouse IgG). These antibodies are available as the CellCiphr HepG2 assay kit (Millipore).Digital images of each well were captured using a Cellomics ArrayScan VTI (Thermo Scientific Cellomics) (0.8 NA objective, 0.63x optical coupler, and XF-93 filter set) at 20x magnification. The images were acquired using the autofocus feature of the ArrayScan instrument, which entails the following steps. First, the camera focuses on channel 1 (Hoechst 33342), where nuclei are identified. Second, a Z offset of 1 um is used for capturing mitochondria (MitoTracker Red). […]
Compound,outcome,AC50
CC1=C2C[C@H]3[C@@H](CC=C4C[C@@H](O)CC[C@@]43C)[C@@H]2CC[C@]12O[C@@H]1C[C@H](C)CN[C@H]1[C@H]2C,inactive,
C[C@]12CCC(=O)C=C1CC[C@@H]1[C@@H]2CC[C@@]2(C)[C@H]1CC[C@]2(C)O,inactive,
c1cc2ccc3cccc4ccc(c1)c2c34,inactive,
Oc1ccc(Cl)cc1Cl,inactive,
Cc1cc(-c2ccc(N)c(C)c2)ccc1N,inactive,
Nn1cnnc1,inactive,
CCCCCCCCOC(=O)c1ccccc1C(=O)OCCCCCCCC,inactive,
C=CC(=O)NCNC(=O)C=C,inactive,
CCOP(=S)(OCC)SCSC(C)(C)C,inactive,
CCC(=O)O[C@H]1CC[C@H]2[C@@H]3CCC4=CC(=O)CC[C@]4(C)[C@H]3CC[C@]12C,,89.9 µM (active)
ClC1=C(Cl)[C@]2(Cl)[C@@H]3[C@@H]4C[C@@H]([C@H]5O[C@@H]45)[C@@H]3[C@@]1(Cl)C2(Cl)Cl,inactive,
N#Cc1ccc(N(CC(N)=O)CC(F)(F)F)cc1C(F)(F)F,inactive,
CC(c1ccc(O)cc1)(c1ccc(O)cc1)c1ccc(O)cc1,,110 µM (active)
COc1ccc(O)c(C(C)(C)C)c1,inactive,
O=C(NC(=O)c1cc(F)c(F)cc1Cl)Nc1cc(F)ccc1N1CCC(C(=O)O)CC1,inactive,
CCOC(=O)C(O)(c1ccc(Cl)cc1)c1ccc(Cl)cc1,,49.4 µM (active)
COS(=O)(=O)OC,inactive,
O=NN(c1ccccc1)c1ccccc1,inactive,
C1CC2OC2CC1C1CO1 (stereo not given),inactive,
CC#Cc1cc(C)nc(Nc2ccccc2)n1,,103 µM (active)

Compound,outcome,AC50
Oc1ccc(C(c2ccc(O)cc2)(C(F)(F)F)C(F)(F)F)cc1,inactive,
C[C@]12CCC(=O)C=C1CC[C@@H]1[C@@H]2CC[C@]2(C)C(=O)CC[C@@H]12,inactive,
ClC(Cl)=C(c1ccc(Cl)cc1)c1ccc(Cl)cc1,inactive,
Nc1ccc(-c2ccc(N)cc2)cc1,,106 µM (active)
CCCCCCCCCc1ccc(O)cc1,inactive,
CC(C)C(=O)OCC(C)(C)C(OC(=O)C(C)C)C(C)C (stereo not given),inactive,
O=C(O)C(F)(F)C(F)(F)C(F)(F)C(F)(F)C(F)(F)F,inactive,
Oc1c(Cl)c(Cl)c(Cl)c(Cl)c1Cl,inactive,
CN(C)CCO,inactive,
ClC1=C(Cl)[C@]2(Cl)[C@@H]3[C@H]4C[C@H]([C@@H]5O[C@H]45)[C@@H]3[C@@]1(Cl)C2(Cl)Cl,inactive,
CO/C=C(/C(=O)OC)c1ccccc1COc1cccc(C(F)(F)F)n1,,26.9 µM (active)
Clc1ccc(Cl)cc1,inactive,
C=CC(N)=O,inactive,
O=C(N[C@H]1CN2CCC1CC2)c1cc2ccoc2cn1,inactive,
Cc1ccccc1O,inactive,
Cc1ccc(O)c(C)c1,inactive,
Cc1cc(O)ccc1Cl,inactive,
Cc1cccc([N+](=O)[O-])c1,inactive,
Clc1ccc(C(Cl)(Cl)Cl)cc1,inactive,
CCCCCCCCCC[N+](C)(C)CCCCCCCCCC,,3.25 µM (active)
